Results with a measured potency or affinity are listed apart. Records with an inconclusive call do not appear. The source made the active and inactive calls.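 Rule for the calls: active = a valid curve of falling signal whose half-effect concentration is at most ten times the top tested dose; inconclusive = flat curve at 30 to 70% inhibition, or poor fit; inactive = signal rise, flat within 30%, or potency beyond limit.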

Results on 39 molecules are retold here after PubChem BioAssay AID493194 (Broad Institute, 2011).

The test deals with Scavenger receptor class B member 1 (Mus musculus) (UniProt Q61009). Put plainly: mouse SR-BI DiI-HDL uptake blockers – ldlA[mSR-BI] cells, fluorescence, cherry pick, dose response (AID 493194).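 Note: CHO cells lacking LDL receptor and overexpressing mouse SR-BI; cellular uptake of fluorescently labeled HDL measured as cell fluorescence.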 To be noted: CHO ldlA[mSR-BI] DiI-HDL uptake fluorescence, 3 h; series mostly up to 35 µM.
Chain of Scavenger receptor class B member 1 (Mus musculus) (Q61009 whole entry, looked up): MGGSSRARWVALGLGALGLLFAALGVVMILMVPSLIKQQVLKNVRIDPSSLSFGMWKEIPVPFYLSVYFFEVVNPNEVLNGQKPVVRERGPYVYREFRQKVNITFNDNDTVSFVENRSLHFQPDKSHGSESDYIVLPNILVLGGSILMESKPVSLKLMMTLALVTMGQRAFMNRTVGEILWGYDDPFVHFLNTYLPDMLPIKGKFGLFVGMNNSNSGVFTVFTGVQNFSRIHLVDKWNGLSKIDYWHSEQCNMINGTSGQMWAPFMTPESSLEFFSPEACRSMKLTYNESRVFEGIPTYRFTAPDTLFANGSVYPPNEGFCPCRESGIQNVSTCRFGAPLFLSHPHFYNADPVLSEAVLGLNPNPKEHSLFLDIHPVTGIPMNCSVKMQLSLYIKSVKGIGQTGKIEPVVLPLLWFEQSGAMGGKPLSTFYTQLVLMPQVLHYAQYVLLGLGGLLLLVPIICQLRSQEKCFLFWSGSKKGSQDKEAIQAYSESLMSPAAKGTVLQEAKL
Consider `COCCNC(=O)c1ccc(CS(=O)(=O)c2cccc(C(F)(F)F)c2)o1`, for which the call was inactive. `Cc1cc(C)cc(NC(=O)c2ccc3c(c2)CCN3S(C)(=O)=O)c1`: the call was inactive. In the case of `COc1ccc(-c2csc(N3CCN(c4cc(C)nc5ccccc45)CC3)n2)cc1OC` it was “inactive”; in that of `CC1Cc2ccccc2N1CC(=O)Nc1ccc(N2CCOCC2)cc1` (centres undefined), “inactive”. On to `O=C(O)c1cc(N2C(=O)C=CC2=O)cc(N2C(=O)C=CC2=O)c1`, for which the result was inactive. In the case of `Cn1nc(-c2ccc(Cl)cc2)c2cc(C(=O)NCCCN3CCOCC3)sc21` it was “inactive”. In the case of `Oc1ccc(/C=C/c2nc(-c3ccccc3O)n(-c3ccccc3)n2)cc1` it was “inactive”; in that of `O=C(c1cccc(Cl)c1)N1CCC2CC1c1cc(-c3ccccc3)ccc12` (centres undefined), “inactive”. In the case of `CN(C(=O)c1ccc2c(c1)CCN2S(C)(=O)=O)c1ccccc1`, the molecule was called inactive. On to `CCOc1ccc(OCCSc2nc3ccccc3n2CC(=O)O)cc1`, for which the result was inactive. In the case of `CC(Sc1nc2cc([N+](=O)[O-])ccc2n1-c1ccc(F)cc1)C(=O)NCc1ccc2c(c1)OCO2` (centres undefined) it was “inactive”; in that of `COc1ccc(OC[C@@H](O)CNC(=O)c2cccc3c2C(=O)c2ccc(-c4ccc(F)cc4OCc4ccccc4)cc2S3(=O)=O)cc1`, “inactive”. Regarding `C=CCN(CC=C)C(=O)COn1nnc2ccc(S(=O)(=O)N3CCOCC3)cc21`, the outcome was inactive. Consider `O=C(Nc1ccc(N2CCOCC2)cc1)c1cccc(S(=O)(=O)N2CCC(Cc3ccccc3)CC2)c1`, for which the result was inactive. Consider `Cc1c(C(=O)Nc2ccc(Cl)cc2)c2ccccn2c1CCc1ccncc1`, for which the result was inactive. In the case of `CCOC(=O)C1=CN(c2cccc(F)c2)C=C(C(=O)OCC)C1c1cc(OC)c(O)c([N+](=O)[O-])c1` it was “inactive”. In the case of `Cc1ccc(-c2nnc(N3CCC(C)CC3)c3ccccc23)cc1C` it was “inactive”. With `COc1ccc(NC(=O)CN2CCN(CC(=O)Nc3ccc(OC)c(OC)c3)CC2)cc1`, the call was inactive. Take `COc1ccc(N2CC(C(=O)NCCC3=CCCCC3)CC2=O)c(OC)c1` (centres undefined): the result was inactive. Take `COc1ccc(N2CC(C(=O)N3CCN(S(=O)(=O)c4ccc(F)c(F)c4)CC3)CC2=O)c(OC)c1` (centres undefined): the call was inactive.

For the molecule `NC(=O)c1cc(-c2ccccc2)sc1NC(=O)CN1CCCCC1`, the result was inactive. In the case of `CC(C)(C)NC(=O)N1CCN(c2ncccc2C(F)(F)F)CC1` it was “inactive”.

`CC(C)C(C(=O)OCC(=O)c1ccc2c(c1)NC(=O)CO2)N1C(=O)c2ccccc2C1=O` (centres undefined): the outcome was inactive. In the case of `CC(=O)c1c(C)[nH]c(C(=O)OCc2nc3ccsc3c(=O)[nH]2)c1C` it was “inactive”; in that of `O=C(NC1CCCC1)C(c1c[nH]c2ccccc12)N(C(=O)Cn1nnc(-c2ccc(Cl)cc2)n1)c1ccccc1` (centres undefined), “inactive”; in that of `Cc1ccc2c(c1)C(=O)C(=O)N2CC(=O)Nc1ccc(N2CCOCC2)cc1`, “inactive”. In the case of `Cc1cc(C)c(C)c(S(=O)(=O)N2CCN(CC(=O)NC(=O)NCc3ccccc3)CC2)c1C` it was “inactive”; in that of `COc1ccc(C2/C=C\CN(S(=O)(=O)c3ccc(C)cc3)CC(=O)N2Cc2ccc(F)cc2)cc1` (centres undefined), “inactive”; in that of `O=C(c1ccc(S(=O)(=O)NCc2ccco2)cc1)N1CCN(Cc2ccccc2)CC1`, “inactive”. In the case of `Cc1ccc(-c2nn(-c3ccccc3)cc2/C=C/C(=O)OCC(=O)NC2CC2)o1` it was “inactive”; in that of `Cc1cc(NC(=O)Nc2ccccc2)n(-c2ccccc2)n1`, “inactive”; in that of `COc1cc2c(C#CCCCO)c(-c3ccsc3)oc(=O)c2cc1OC`, “inactive”.

`CCOc1ccccc1CNC(=O)C1CCN(C(=O)c2sccc2-n2cccc2)CC1`: the molecule was classed as inactive. As to `N#Cc1ccc(CN2CCN(C(=O)c3ccc(S(=O)(=O)NCc4ccco4)cc3)CC2)cc1`, the molecule was classed as inactive. On to `CCCCNc1c(-c2ccc(-c3ccc(C(C)=O)cc3)c(OC)c2)nc2cnccn12`, for which the result was inactive. In the case of `CCOC(=O)C1=C(CNCCOc2ccc(OC)cc2)NC(=O)NC1c1ccc2c(c1)OCO2` (centres undefined) it was “inactive”; in that of `Cc1cccc(NC(=O)N2C3CCCC2CC(NC(=O)C(C)(C)C)C3)c1` (centres undefined), “inactive”. In the case of `C=CCOC(=O)c1[nH]c2c(c1C)C(=O)CC(c1cc(OC)c(OC)c(OC)c1)C2` (centres undefined), the call was inactive.

Turning to `CC(=O)Nc1nc(-c2ccccc2)nc(-c2ccccc2OC(C)=O)n1`, the outcome was inactive.
